The nature of experiment [1]: NCI Yeast Anticancer Drug Screen. Data for the rad50 strain (AID 155).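 Further: 0% = growth of vehicle-only cultures of the same strain.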 Conditions: S. cerevisiae rad50 strain growth inhibition; at 50.0 µM; hits give high values. Put shortly: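 Cells are treated with compound, grown, and their growth is then scored against vehicle-only cultures of the same repair-deficient yeast strain.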
Experiment [2] in a line: NCI Yeast Anticancer Drug Screen. Data for the mec2-1 strain (AID 157). Conditions: S. cerevisiae mec2-1 strain, at 50.0 µM, hits give high values. In a few lines:
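Strain: mec2-1 (DNA repair/cell cycle alteration). Compound exposure, then growth measured; inhibition expressed relative to vehicle.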

The nature of experiment [3]: NCI Yeast Anticancer Drug Screen. Data for the sgs1 mgt1 strain (AID 161).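 Further: 0% = growth of cultures given vehicle only.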 Conditions: S. cerevisiae sgs1 mgt1 strain, at 50.0 µM, hits give high values. In a few lines: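 Read-out: growth inhibition vs vehicle controls. Cells: mutant yeast strain deficient in DNA damage repair.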
The nature of experiment [4]: NCI Yeast Anticancer Drug Screen. Data for the cln2 rad14 strain (AID 165).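 Further: 0% = growth equal to vehicle treated cultures.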 The note with it: S. cerevisiae cln2 rad14 strain, at 50.0 µM, hits give high values. In a few lines: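 Compounds are applied to the cln2 rad14 yeast strain, and growth is then compared with that of vehicle-treated cultures to give inhibition.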
Experiment [5] is described as follows: NCI Yeast Anticancer Drug Screen. Data for the bub3 strain (AID 167). The note with it: S. cerevisiae bub3 mutant strain, at 50.0 µM, hits give high values. Put shortly:
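Part of a panel of yeast mutants defective in DNA damage repair or cell cycle regulation. Each strain is grown with compound, and inhibition is calculated relative to solvent-treated cultures.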

Experiment [6] in a line: NCI Yeast Anticancer Drug Screen. Data for the mlh1 rad18 strain (AID 175). Conditions: S. cerevisiae mlh1 rad18 strain growth inhibition; at 50.0 µM; hits give high values. Put shortly:
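Read-out is yeast growth inhibition, calculated against vehicle-only controls. The compound was applied to a strain engineered with DNA damage repair alterations.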

Consider 20 molecules from PubChem BioAssay (NCI).

This is part of a sample that, as a whole, favours compounds with a hit. Of some 79,000 tested, about 15% had one in any assay. Values without a mark were called inactive. The source made the active and inactive calls. No stated cut-off is given here; in the data, active means growth inhibition above about 70%; inactive means the rest.

Consider `O=C(N/N=C/c1cccc(F)c1)c1ccncc1`, for which the growth inhibition in experiment [1] is 8.4%; in experiment [2] it was 1%; in experiment [3] it was -2.05%; in experiment [4] it was -23.9%; in experiment [5], -0.35%; in experiment [6] it was 8.35%.

Regarding `CC(=O)c1cccc(NC(=O)Nc2cccc(C)n2)c1`, the growth inhibition was -9.55% in experiment [1]; 32.8% in experiment [2]; 11.9% in experiment [3]; -24.6% in experiment [4]; 8.55% in experiment [5]; 12.6% in experiment [6].

For `CC1OC(C)(c2ccccc2)OC1C` (stereo not given), the growth inhibition is 18.1% in experiment [1]; 13.8% in experiment [2]; 27.1% in experiment [3]; -26.5% in experiment [4]; 32.7% in experiment [5]; 41.7% in experiment [6].

For `COc1cc(Cl)ccc1NC(=O)Oc1ccc(C=O)cc1OC`, the growth inhibition in experiment [1] is 3.8%; in experiment [2] it was 10.2%; in experiment [3] it was 6.75%; in experiment [4], 9.85%; in experiment [5], 17.9%; in experiment [6], 10.8%.

As for `COC(=O)C(=O)C1(c2ccccc2)CCCC(CN(C)C)=C1O` (stereo not given), the growth inhibition in experiment [1] is 3.35%; in experiment [2] it was -0.15%; in experiment [3] it was 2.65%; in experiment [4], -4.95%; in experiment [5], -2.65%; in experiment [6], -12.7%.

In the case of `O=C1c2cc(Cl)ccc2NC(O)c2cccn21` (stereo not given), the growth inhibition in experiment [1] was 3.45%; in experiment [2], 1.8%; in experiment [3] it was -4.3%; in experiment [4], -20.9%; in experiment [5], -11.4%; in experiment [6], -0.55%.

On to `CC(=O)C1CCC(CCCC(C)C)CC1` (stereo not given), for which the growth inhibition was 13.9% in experiment [1]; -2.4% in experiment [2]; -2.75% in experiment [3]; -10.4% in experiment [4]; 2.4% in experiment [5]; 6.2% in experiment [6].

As for `COc1cc(C2SCCCCCCCCCCSC(c3ccc(O)c(OC)c3)SCCCCCCCCCCS2)ccc1O` (stereo not given), the growth inhibition in experiment [1] was -24.6%; in experiment [2] it was -24.8%; in experiment [3], -29.2%; in experiment [4] it was -18.9%; in experiment [5], -30.2%; in experiment [6], -6.9%.

`N#[N+]c1ccc(Nc2ccccc2)cc1`: the growth inhibition is -8.2% in experiment [1]; 9.55% in experiment [2]; -20.1% in experiment [3]; 12.3% in experiment [4]; -10.8% in experiment [5]; -4.25% in experiment [6].

As to `COc1cc(C[C@H]2C(=O)OCC2Cc2ccc(OC)c(OC)c2)ccc1O` (stereo not given in full), the growth inhibition in experiment [1] is -39.1%; in experiment [2], -60.6%; in experiment [3], -26.9%; in experiment [4], -5.2%; in experiment [5], 2.05%; in experiment [6] it was -22.3%.

As to `Nc1ncnc2c1ncn2C1OC(CO)C(NC(=O)C(N)CCC(=O)O)C1O` (stereo not given), the growth inhibition is 1.75% in experiment [1]; -4.2% in experiment [2]; 21.6% in experiment [3]; -9.4% in experiment [4]; -0.9% in experiment [5]; -5.3% in experiment [6].

For `CC(=O)O[C@H]1CC[C@@]2(C)C(=CC(=O)[C@H]3[C@@H]4CC[C@H]([C@H](C)CCCC(C)C)[C@@]4(C)CC[C@@H]32)C1`, the growth inhibition in experiment [1] was 10.8%; in experiment [2], 19.1%; in experiment [3] it was 39%; in experiment [4], 36%; in experiment [5] it was 5.9%; in experiment [6] it was 46%.

Take `S=c1nc[nH]c2c1ncn2C1CCCC1`: the growth inhibition in experiment [1] was -2.25%; in experiment [2] it was -4.75%; in experiment [3], -4.55%; in experiment [4], -14.9%; in experiment [5], -0.3%; in experiment [6], -3.1%.

Turning to `COCCCC(NC(=O)C(CC(C)C)NC(=O)OCc1ccc(OC)cc1)C(N)=O` (stereo not given), the growth inhibition in experiment [1] is -12.9%; in experiment [2], -21.4%; in experiment [3] it was -22.9%; in experiment [4], 4.2%; in experiment [5], -12.1%; in experiment [6] it was 4.2%.

Consider `CCOC(=O)c1c(N)n(-c2ccccc2)c(=O)n(-c2ccccc2)c1=O`, for which the growth inhibition was -8.85% in experiment [1]; -5.3% in experiment [2]; -30.9% in experiment [3]; 19.4% in experiment [4]; -31.8% in experiment [5]; -34% in experiment [6].

As for `CC(=O)OCCn1c(Cc2ccc(Cl)cc2)nn(C(C)=O)c1=O`, the growth inhibition in experiment [1] is 14.4%; in experiment [2], 5.95%; in experiment [3], 20.1%; in experiment [4] it was 6.7%; in experiment [5], -15.2%; in experiment [6], 15.3%.

`CC(=O)c1cccc(NC(=O)Oc2ccc(Cl)cc2Cc2ccccc2)c1`: the growth inhibition in experiment [1] was 99.1% (active); in experiment [2] it was 50.2%; in experiment [3], 64.1%; in experiment [4], 99.5% (active); in experiment [5], 99.4% (active); in experiment [6], 99% (active).

For `CN1C(=O)N(C)C2(CCN(CCCCCCF)CC2)C1=O`, the growth inhibition was -10.2% in experiment [1]; -19.9% in experiment [2]; -34.2% in experiment [3]; -6.9% in experiment [4]; -18.6% in experiment [5]; -29.4% in experiment [6].

For the molecule `CN(C)CCN(C)CCN(C)CCN(C)C`, the growth inhibition was -10.4% in experiment [1]; -25.8% in experiment [2]; 11.8% in experiment [3]; -6.75% in experiment [4]; 5.9% in experiment [5]; -6.7% in experiment [6].

`O=c1c2ccccc2nc(-c2ccccc2Cl)n1NCC1(O)OCC(O)C(O)C1O` (stereo not given): the growth inhibition in experiment [1] was 12%; in experiment [2] it was 5.2%; in experiment [3], 16.6%; in experiment [4], -13.2%; in experiment [5] it was -1.2%; in experiment [6], 3.25%.
